# The supplement of paper PMC7801607
# Tested on: Plasmodium falciparum NF54 stage IV/V gametocytes
# Assay: % inhibition of gametocyte viability (PrestoBlue); higher = more inhibition
# Conditions: 5 µM; 48 h
# Procedure, shortened: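 Values are percent inhibition of gametocyte viability, normalised to vehicle and kill controls in a single run. Stage IV/V NF54 gametocytes (2% gametocytaemia, 5% haematocrit, 100 µL/well) were held with compound at 1 or 5 µM for 48 h at 37 °C, stationary and hypoxic. Viability was read as 612 nm fluorescence on 70 µL of supernatant after a 2 h incubation with 10 µL PrestoBlue.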
row,SMILES,% inhibition of gametocyte viability [%]
1,C[C@@H](c1nc(-c2ccc(C#N)cc2)cs1)[C@](O)(Cn1cncn1)c1ccc(F)cc1F,15
2,O=C(Nc1ccccc1)N(Cc1cc(Br)ccc1O)c1ccc(F)cc1,8.98
3,O=C(NC1CCCc2c1[nH]c1ccc(Cl)cc21)c1ccccn1 (stereo not drawn),6.95
4,O=C(CSc1nnc(Br)n1-c1ccc(C2CC2)c2ccccc12)Nc1ccc(C(=O)O)cc1Cl,20.5
5,O=C(NN1C(=O)[C@@H]2C3C=CC([C@H]4C[C@@H]34)[C@@H]2C1=O)c1ccc(C(F)(F)F)cc1,< 0
6,CO[C@@]1(NC(=O)Cc2cccs2)C(=O)N2C(C(=O)O)=C(COC(N)=O)CS[C@@H]21,20.3
7,c1ccc(-c2nnc3c4ccccc4c(N4CCNCC4)nn23)cc1,50.3
8,O=C(O)c1ccccc1Sc1ncnc2sc3c(c12)CCC3,18.3
9,CCNC(=O)Nc1cc2c(-c3ccnc(C)c3)ccc(CNC(=O)OC)c2cn1,27.4
10,COc1c(F)c(F)cc2c(=O)c(C(=O)O)cn(C3CC3)c12,16.9
11,COC1CC2CCC(C)C(O)(O2)C(=O)C(=O)N2CCCCC2C(=O)OC(C(C)CC2CCC(OCCO)C(OC)C2)CC(=O)C(C)/C=C(\C)C(O)C(OC)C(=O)C(C)CC(C)/C=C/C=C/C=C/1C (stereo not drawn),4.18
12,O=C(Nc1nnc(-c2ccccc2)o1)c1ccc(F)cc1,< 0
13,O=C(O)C(Cc1c[nH]c2ccccc12)N1C(=O)c2ccccc2C1=O (stereo not drawn),< 0
14,O=C(NCc1ncc(C(F)(F)F)cc1Cl)c1c(Cl)cccc1Cl,3.98
15,CC(C)(C)NC(=O)[C@@H]1C[C@@H]2CCCC[C@@H]2CN1C[C@@H](O)[C@H](Cc1ccccc1)NC(=O)[C@H](CC(N)=O)NC(=O)c1ccc2ccccc2n1,19.6
16,N#Cc1cc([N+](=O)[O-])ccc1Oc1ccccc1Cl,53.9
17,O=c1nc(N2CCN(CC3CCCCC3)CC2)sc2c([N+](=O)[O-])cc(C(F)(F)F)cc12,4.32
18,[N-]=[N+]=N[C@H]1C[C@H](n2ccc(=O)[nH]c2=O)O[C@@H]1CO,16.8
19,Cc1onc(-c2ccccc2Cl)c1C(=O)N[C@@H]1C(=O)N2[C@@H]1SC(C)(C)[C@@H]2C(=O)O,30.1

row,SMILES,% inhibition of gametocyte viability [%]
1,O=C(c1ccccc1)N1CCN(c2ccccc2NC(=O)C(Cl)(Cl)Cl)CC1,5.75
2,O=[N+]([O-])c1cn(Cc2nc(O)nc(O)c2Br)cn1,21.3
3,CCc1nc2ccc(Cl)cn2c1C(=O)NCc1ccc(N2CCC(c3ccc(OC(F)(F)F)cc3)CC2)cc1,< 0
4,Cc1ccc(C)c(OCCCCCCN2C[C@H](O)[C@@H](O)[C@H](O)[C@H]2CO)c1,< 0
5,COc1cc(Cc2cc(N)nc(N)n2)cc(OC)c1OC,< 0
6,O=C(Cn1cnc2ccccc2c1=O)Nc1ccccc1,25.4
7,CC[C@H](NC(=O)[C@H](C)NC)C(=O)N1C[C@@H](O)C[C@H]1Cc1c(-c2[nH]c3cc(F)ccc3c2C[C@@H]2C[C@H](O)CN2C(=O)[C@H](CC)NC(=O)[C@H](C)NC)[nH]c2cc(F)ccc12,54.9
8,O=C(N[C@H](CCS)C(=O)N[C@H](Cc1ccccc1)C(=O)O)c1cc2ccccc2[nH]1,< 0
9,CCCCCCCc1[nH]c2ccccc2c(=O)c1O,< 0
10,CN1CCN(Cc2ccc(-c3cnc4[nH]cc(-c5ccc6[nH]ccc6c5)c4c3)cc2)CC1,< 0
11,CCc1oc2ccccc2c1C(=O)c1ccc(O)cc1,17.5
12,C=CCc1cc(Cc2cnc(N)nc2N)cc(OC)c1O,29.7
13,CC1(C)C[C@H]1C(=O)N/C(=C\CCCCSC[C@@H](N)C(=O)O)C(=O)O,25.8
14,CCCCc1ccc(S(=O)(=O)Nc2cc(C)on2)cc1,10.4
15,O=c1ccc2ncc(=O)n3c2n1CC3CN1CCC(NCc2cc3c(cn2)OCCC3)CC1 (stereo not drawn),28.4
16,C=C[C@]1(C)C[C@@H](OC(=O)CS[C@@H]2C[C@H]3CC[C@@H](C2)N3C)[C@]2(C)[C@H](C)CC[C@]3(CCC(=O)[C@H]32)[C@@H](C)[C@@H]1O,2.51
17,CN(C/C=C/C#CC(C)(C)C)Cc1cccc2ccccc12,< 0
18,O=C(O)CCNC(=O)c1ccccc1,-0.209
19,Nc1nc(NC2Cc3ccc(F)cc3C2)nc(N2CCCCC2)n1 (stereo not drawn),55.5
